Source: PubChem BioAssay (NCI)
This is part of a sample that, as a whole, favours compounds with a hit. Of some 83,000 tested, about 20% had one in any assay.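 Results are percent growth after 48 hours of single-concentration exposure. 100 means growth as in untreated cells, lower positive values show inhibition; negative values down to -100 show cell death.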 Values without a mark were called inactive. Activity calls are given as the source filed them. How the source made its calls: active means growth percent below 10; inactive means the rest.

What was measured:
Experiment in all cases: NCI-60 one-dose screen, 48 h (100 = growth as untreated, 0 = no growth, -100 = all killed)
RPMI-8226 leukemia = settings: 10 µM
OVCAR-8 ovarian = settings: 10 µM
OVCAR-5 ovarian = settings: 10 µM
OVCAR-4 ovarian = settings: 10 µM
SK-OV-3 ovarian = settings: 10 µM
IGROV1 ovarian = settings: 10 µM
OVCAR-3 ovarian = settings: 10 µM
HS 578T breast = settings: 10 µM
NCI/ADR-RES ovarian = settings: 10 µM
T-47D breast = settings: 10 µM
BT-549 breast = settings: 10 µM
MDA-MB-435 melanoma = settings: 10 µM
SW-620 colon = settings: 10 µM
MCF7 breast = settings: 10 µM unless noted
HCT-116 colon = settings: 10 µM
HCC-2998 colon = settings: 10 µM
KM12 colon = settings: 10 µM
SR leukemia = settings: 10 µM

Compound	growth (RPMI-8226 leukemia)	growth (OVCAR-8 ovarian) [%]	growth (OVCAR-5 ovarian) [%]	growth (OVCAR-4 ovarian)	growth (SK-OV-3 ovarian) [%]	growth (IGROV1 ovarian)	growth (OVCAR-3 ovarian)	growth (HS 578T breast) [%]	growth (NCI/ADR-RES ovarian) [%]	growth (T-47D breast)	growth (BT-549 breast) [%]	growth (MDA-MB-435 melanoma)	growth (SW-620 colon) [%]	growth (MCF7 breast)	growth (HCT-116 colon)	growth (HCC-2998 colon)	growth (KM12 colon)	growth (SR leukemia) [%]
COc1cc2cc(OC(C)=O)c3cc4c(cc3c2c(OC)c1OC)OCO4	97.4%	102	92.3	111%	103	107%	101%	91.4	95.7	106%	104	102%	96.9	93.6%	104%	107%	99.8%	–
CCNc1nc2c(cnn2C)c(=O)[nH]1	–	–	103	109%	96.2	84.5%	109%	92.5	108	92.5%	102	106%	97.9	100%	99.2%	105%	108%	92.3
CCOC(=O)c1[nH]c(C)c(C(C)=O)c1C	-7.82% (active)	96.1	88	86.8%	101	102%	95%	91.6	98	86.9%	107	94.7%	99.4	87.1%	90.4%	88.6%	98.3%	–
CC1SC(N)=NC1=O (stereo not drawn)	96.7%	105	85.9	117%	115	108%	116%	108	106	106%	123	109%	112	103%	108%	107%	110%	–
O=C(Cc1ccc(OCc2ccccc2)cc1)NCc1ccc2c(c1)OCO2	67.7%	91.1	110	107%	82.4	60.4%	58.9%	69.8	47.8	86.2%	56.1	-42.4% (active)	28.1	44.5%	40.4%	77.2%	33.1%	–
CN(C)C(=O)Oc1cccc([N+](C)(C)C)c1	117%	103	104	83.9%	107	115%	115%	107	114	99.8%	112	105%	108	87%	109%	106%	102%	–
CC1CCC(C(=O)O)N1 (stereo not drawn)	105%	112	91.5	99%	94.2	101%	109%	106	93	86.4%	102	111%	113	95%	102%	97.8%	106%	–
C#C[C@H]1CCCCCC1O (stereo partly drawn)	97.2%	111	115	120%	110	107%	113%	101	101	95.4%	113	109%	104	107%	106%	102%	107%	–
CC1(C)N=C(N)N=C(N)N1c1cccc(Br)c1	–	33.1	–	49.7%	44.3	54.9%	52.8%	–	–	80.9%	46.7	26.3%	36.6	23.6%	22.9%	23.4%	40.6%	49.4
O=C(O)/C=C/C(=O)NCc1ccccc1	94.7%	108	107	107%	112	98.4%	109%	113	102	98.5%	104	101%	109	91.9%	106%	95.7%	104%	–
COc1cc(/C=N\Nc2ccccc2)ccc1OC(=O)c1ccccc1	–	80.1	64.4	–	–	60.6%	70.5%	87.6	51.2	36.1%	91	44.5%	69.8	56.4%	71.3%	74.9%	8.69% (active)	49.6
Cc1c(O)cnc2nn(-c3ccccc3)c(=N)n12	113%	103	106	95.8%	108	113%	113%	127	108	100%	108	107%	102	97.5%	101%	98.4%	95.8%	–
COc1cc2nc3cc([N+](=O)[O-])ccc3c(Cl)c2cc1OC	–	88.2	86.3	–	106	89.7%	123%	112	103	83.2%	51.3	93.2%	–	83%	95.7%	106%	110%	91.7
COc1cc(CCN=Cc2ccccc2O)c([N+](=O)[O-])cc1OC	105%	107	101	120%	108	96.5%	101%	114	103	97.9%	91.2	110%	104	104%	95%	101%	107%	–
O=C(NCCNC(=O)c1ccc(Cl)cc1Cl)c1ccc(Cl)cc1Cl	97.8%	94.7	119	104%	98.7	100%	111%	107	97.6	99.3%	111	106%	113	102%	104%	100%	105%	–
CC(=O)Nc1ccc(NC(C)=O)c2c1C(=O)c1ccccc1C2=O	–	92.8	88.4	–	88.5	67%	104%	102	95.4	81.2%	36.4	107%	91	87.3%	79.3%	105%	94.5%	78.9
O=C(CC(=O)c1ccccc1O)c1ccccc1	87.6%	73	101	90.6%	98.9	98.3%	90.9%	106	64.4	79.7%	77.5	102%	86.4	76.4%	76.6%	107%	92.8%	–
OCc1ccc(-c2ccc(-c3ccc(CO)s3)o2)s1	–	–	103	-22.4% (active)	78.2	-73% (active)	-30.8% (active)	81.8	65.1	-15.5% (active)	58.4	38%	10.9	9.78% (active)	5.2% (active)	-14.5% (active)	81.5%	60.8
O=C(NCc1ccco1)Nc1c(Cl)cc(Cl)cc1Cl	100%	101	97.7	88.4%	103	105%	112%	109	101	88.6%	96.1	96.5%	102	92.8%	95.5%	102%	104%	–
